The nature of assay [1]: compounds binding Alexa647 anti-His antibody – biochemical, small-molecule microarray, 635 nm fluorescence, artefact control for SMM control protein annotation, primary screen (AID 1128).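 Also: score merges feature fluorescence with signal-to-noise for each printed compound spot.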 To be noted: higher = more signal.
The subject of assay [2] is Human papillomavirus type 1a E7 protein (residues 1-88). Put plainly: HPV1a E7 small-molecule binders, primary screen, biochemical, small-molecule microarray, residues 1-88, 635 nm (AID 1129). Particulars: small-molecule microarray binding, fluorescence 635 nm; higher = more signal.
Assay [3] has as its target Focal adhesion kinase 1 (Homo sapiens) (UniProt Q05397). Kind of assay: PTK2 protein binding on printed compound slides – biochemical, small-molecule microarray, 635/667 nm fluorescence, BSA, DTT, primary screen (AID 1130).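 Also: composite of spot emission at 667 nm and signal to noise over triplicate slides.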 To be noted: 635 nm fluorescence, higher = more signal.
The subject of assay [4] is Fibrinogen (Alexa647-labelled). Kind of assay: Alexa647-fibrinogen binding to printed small molecules – biochemical, small-molecule microarray, 635/667 nm fluorescence, artefact control for SMM control-protein annotation, profiling panel (AID 1131).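 Also: z-score merges 667 nm fluorescence with per-spot signal-to-noise over triplicate slides.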 To be noted: fibrinogen-A647 binding fluorescence, higher = more signal.
For assay [5], the target named is Follistatin (Homo sapiens) (UniProt P19883). Kind of assay: FST protein binding to printed compounds – biochemical, small-molecule microarray, 635/667 nm fluorescence, primary screen (AID 1132). Particulars: 635 nm fluorescence, higher = more signal.
For assay [6], the target named is Fibroblast growth factor 2 (Homo sapiens) (UniProt P09038). Kind of assay: basic fibroblast growth factor binding to printed compounds – biochemical, small-molecule microarray, 635/667 nm fluorescence, primary screen (AID 1133). Particulars: FGF2, fluorescence 635/667, higher = more signal.
Assay [7] in a line: JC-1 mitochondrial potential readout, lung cancer cells – cell-based, A549, JC-1 fluorescence, basal, 24 h, 100 nL, profiling panel (AID 1138).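 Also: A549 lung adenocarcinoma cells under basal conditions with no added stimulus; test concentration not given here.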 Particulars: higher = more signal.
The test system of a further assay is Lefty1. Put plainly: Lefty1 protein binding to printed compounds – biochemical, small-molecule microarray, 635/667 nm fluorescence, primary screen (AID 1139). To be noted: fluorescence 635/667, higher = more signal.
Assay [8] has as its system wheat germ agglutinin (Triticum aestivum), Alexa647-labelled. Put plainly: Alexa647-WGA lectin binding to printed small molecules – biochemical, small-molecule microarray, 635/667 nm fluorescence, artefact control for SMM control-protein annotation, profiling panel (AID 1140).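 Also: score merges 667 nm feature emission with signal to noise over triplicate slides.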 Particulars: WGA-A647 binding, 635 nm fluorescence, higher = more signal.
The target of assay [9] is Luciferin 4-monooxygenase (Photinus pyralis) (UniProt P08659). Kind of assay: inhibition of purified Photinus pyralis luciferase – biochemical, luminescence, purified enzyme, 2006 set, primary screen (AID 1141).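 Also: cell-free assay with purified firefly luciferase at 100 ng per well in PBS; test concentration not given here.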 Particulars: purified firefly luciferase, SteadyGlo luminescence, 30 min; higher = more signal, called active from +8 up or from −8 down.
For assay [10], the system named is Wnt5a (protein binding on small-molecule microarray). Put plainly: small molecules binding Wnt5a protein – biophysical, small-molecule microarray, 635/667 nm fluorescence, primary screen (AID 1142).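 Also: fluorescence read at 667 nm with signal to noise per printed feature.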 Particulars: 635 nm fluorescence, higher = more signal.
Assay [11] is described as follows: ATP-based viability of Huh7 replicon cells – cell-based, CellTiter-Glo luminescence, basal, 48 h, cytotoxicity control for HCV replication inhibitor project, primary screen (AID 1143).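 Also: Huh7 hepatoma cells carrying a hepatitis C replication reporter with no stimulus; test concentration not given here.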 Particulars: higher = more signal, called active from +8 up or from −8 down.
Assay [12] can be described thus: Pseudomonas biofilm growth suppression – PAO1 strain, BacTiter-Glo luminescence, LB-PBS, primary screen (AID 1144). To be noted: P. aeruginosa PAO1 biofilm, 12 h, higher = more signal.
Assay [13] can be described thus: basal CRE-LacZ reporter activity in PC12 – cell-based, unstimulated, primary screen (AID 1145). Particulars: no forskolin, luminescence, 4.5 h, higher = more signal, called active from +8 up or from −8 down.
Assay [14] can be described thus: forskolin-driven CRE-LacZ activity in PC12 – cell-based, CRE-LacZ reporter, forskolin-stimulated, primary screen (AID 1146).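 Also: PC12 cells with 6xCRE LacZ reporter stimulated by forskolin 10 µM; beta-galactosidase reporter signal reflecting CREB driven transcription.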 Particulars: luminescence, 4.5 h, higher = more signal, called active from +8 up or from −8 down.
Assay [15] concerns the target Streptavidin (Streptomyces avidinii) (UniProt P22629). Put plainly: compounds binding control protein streptavidin – biophysical, small-molecule microarray, 635/667 nm fluorescence, artefact control for SMM compound annotation, primary screen (AID 1147).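 Also: signal reflects streptavidin binding to arrayed compounds as a control protein.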 Particulars: higher = more signal.
A short description of assay [16]: probe aInhba binding on compound microarray – biochemical, small-molecule microarray, 635/667 nm fluorescence, primary screen (AID 1148).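 Also: score merges 667nm spot fluorescence with signal-to-noise for antibody binding to printed compounds.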 Particulars: higher = more signal.
In assay [17] the target is Torsin-1A (Homo sapiens) (UniProt O14656). Put plainly: TOR1A wild-type binding on microarray – cell lysate, small-molecule microarray, lysate, 635/667 nm, primary screen (AID 1149). Particulars: COS7 hTOR1A-WT lysate, 635 nm fluorescence, higher = more signal.
For assay [18] the target is unchanged. Kind of assay: torsin A mutant lysate binding on microarrays – cell lysate, small-molecule microarray, COS7 lysate, 635/667 nm fluorescence, primary screen (AID 1150).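 Also: score pools 667 nm emission and signal to noise measuring lysate protein binding.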 Particulars: COS7 hTOR1A mutant lysate, 635 nm fluorescence, higher = more signal.
Assay [19] relates to Sonic hedgehog protein (Shh). Kind of assay: Sonic hedgehog microarray binding compounds – biochemical, small-molecule microarray, 635/667 nm fluorescence, primary screen (AID 1151).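 Also: Shh protein binding to compounds spotted on small-molecule microarray slides; score combines spot fluorescence intensity with signal-to-noise across triplicate slides.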 To be noted: 635 nm fluorescence, higher = more signal.

Active and inactive are the calls of the source. Unless noted, no rule for the calls is given here.

The values below come from PubChem BioAssay.

Follistatin (Homo sapiens), sequence (P19883 whole entry, looked up): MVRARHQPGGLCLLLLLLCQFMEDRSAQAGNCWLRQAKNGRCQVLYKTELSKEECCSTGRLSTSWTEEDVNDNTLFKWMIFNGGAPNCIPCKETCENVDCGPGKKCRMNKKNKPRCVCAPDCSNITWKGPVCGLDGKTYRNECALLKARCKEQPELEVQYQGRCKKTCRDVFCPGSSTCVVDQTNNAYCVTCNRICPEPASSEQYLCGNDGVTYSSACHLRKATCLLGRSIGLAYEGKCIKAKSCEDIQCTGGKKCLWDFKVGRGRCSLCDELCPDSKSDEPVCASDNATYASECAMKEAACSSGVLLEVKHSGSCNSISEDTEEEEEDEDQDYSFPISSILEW
Streptavidin (Streptomyces avidinii), sequence (P22629 whole entry, looked up): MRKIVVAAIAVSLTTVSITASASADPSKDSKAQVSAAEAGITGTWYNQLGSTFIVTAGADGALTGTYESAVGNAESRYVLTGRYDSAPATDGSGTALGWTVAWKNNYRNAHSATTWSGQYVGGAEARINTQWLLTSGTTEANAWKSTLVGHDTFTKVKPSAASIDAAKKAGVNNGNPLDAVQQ
Focal adhesion kinase 1 (Homo sapiens), sequence (Q05397 whole entry, looked up): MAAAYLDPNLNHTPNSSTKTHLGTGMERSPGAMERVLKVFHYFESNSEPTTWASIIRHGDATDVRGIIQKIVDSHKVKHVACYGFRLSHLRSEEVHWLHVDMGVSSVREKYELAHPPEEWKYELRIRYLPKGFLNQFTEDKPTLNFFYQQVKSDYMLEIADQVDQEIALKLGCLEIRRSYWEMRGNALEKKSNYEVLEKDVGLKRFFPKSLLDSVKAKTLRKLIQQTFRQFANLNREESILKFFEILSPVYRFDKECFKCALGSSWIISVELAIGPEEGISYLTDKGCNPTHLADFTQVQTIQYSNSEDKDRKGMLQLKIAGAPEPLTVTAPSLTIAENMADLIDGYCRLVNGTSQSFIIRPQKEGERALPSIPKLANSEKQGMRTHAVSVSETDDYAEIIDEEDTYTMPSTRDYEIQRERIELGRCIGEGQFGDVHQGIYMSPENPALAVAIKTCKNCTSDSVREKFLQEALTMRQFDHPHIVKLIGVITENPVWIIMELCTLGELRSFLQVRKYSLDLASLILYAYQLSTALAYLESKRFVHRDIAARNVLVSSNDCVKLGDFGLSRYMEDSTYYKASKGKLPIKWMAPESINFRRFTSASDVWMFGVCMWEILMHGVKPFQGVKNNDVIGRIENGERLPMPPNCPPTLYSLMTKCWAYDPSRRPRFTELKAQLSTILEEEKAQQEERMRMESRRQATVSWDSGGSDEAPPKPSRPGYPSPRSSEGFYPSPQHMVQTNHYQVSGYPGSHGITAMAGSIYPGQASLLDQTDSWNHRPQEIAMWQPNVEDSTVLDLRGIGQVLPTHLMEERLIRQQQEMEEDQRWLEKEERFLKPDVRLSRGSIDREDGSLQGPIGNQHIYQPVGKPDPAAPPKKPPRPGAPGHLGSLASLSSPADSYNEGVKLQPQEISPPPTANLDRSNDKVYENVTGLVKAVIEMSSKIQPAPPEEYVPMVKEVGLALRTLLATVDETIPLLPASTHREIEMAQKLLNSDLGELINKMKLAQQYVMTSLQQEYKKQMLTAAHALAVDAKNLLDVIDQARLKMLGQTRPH
Luciferin 4-monooxygenase (Photinus pyralis), sequence (P08659 whole entry, looked up): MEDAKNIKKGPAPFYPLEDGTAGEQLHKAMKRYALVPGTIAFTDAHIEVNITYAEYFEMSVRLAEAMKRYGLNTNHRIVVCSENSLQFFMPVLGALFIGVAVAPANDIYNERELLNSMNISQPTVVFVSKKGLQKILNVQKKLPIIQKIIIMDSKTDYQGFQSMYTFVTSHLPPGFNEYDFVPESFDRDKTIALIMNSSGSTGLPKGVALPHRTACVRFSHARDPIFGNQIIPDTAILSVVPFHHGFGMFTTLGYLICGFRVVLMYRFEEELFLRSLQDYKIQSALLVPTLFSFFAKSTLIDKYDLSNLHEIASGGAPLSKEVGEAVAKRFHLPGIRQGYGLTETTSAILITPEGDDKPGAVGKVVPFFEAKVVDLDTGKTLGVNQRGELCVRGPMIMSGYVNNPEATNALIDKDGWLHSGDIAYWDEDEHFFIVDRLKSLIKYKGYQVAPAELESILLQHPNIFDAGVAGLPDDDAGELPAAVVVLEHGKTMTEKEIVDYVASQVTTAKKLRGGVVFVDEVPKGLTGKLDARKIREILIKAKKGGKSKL
Torsin-1A (Homo sapiens), sequence (O14656 whole entry, looked up): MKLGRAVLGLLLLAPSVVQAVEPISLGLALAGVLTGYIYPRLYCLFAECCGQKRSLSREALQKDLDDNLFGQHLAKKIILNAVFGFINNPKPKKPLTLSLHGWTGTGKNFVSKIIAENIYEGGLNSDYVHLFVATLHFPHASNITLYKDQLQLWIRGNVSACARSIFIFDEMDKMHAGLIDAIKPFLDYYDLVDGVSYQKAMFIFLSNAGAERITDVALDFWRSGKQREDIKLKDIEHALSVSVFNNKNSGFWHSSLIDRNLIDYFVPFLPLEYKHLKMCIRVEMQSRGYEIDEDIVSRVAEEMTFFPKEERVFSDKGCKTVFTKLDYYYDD
Fibroblast growth factor 2 (Homo sapiens), sequence (P09038 whole entry, looked up): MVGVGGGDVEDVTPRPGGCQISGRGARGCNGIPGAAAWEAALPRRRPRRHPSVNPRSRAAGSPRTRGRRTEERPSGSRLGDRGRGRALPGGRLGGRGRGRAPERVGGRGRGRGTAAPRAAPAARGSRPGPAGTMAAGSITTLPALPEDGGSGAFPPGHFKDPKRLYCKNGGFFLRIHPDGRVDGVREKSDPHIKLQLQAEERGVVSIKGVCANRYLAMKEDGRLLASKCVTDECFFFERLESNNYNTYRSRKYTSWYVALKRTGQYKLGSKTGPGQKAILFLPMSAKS

With `COCCOC(=O)N1C(=O)[C@@]2(c3ccccc31)[C@H](C(=O)N1CCN(c3ncccn3)CC1)[C@H]1C(=O)O[C@H](c3ccccc3)[C@H](c3ccccc3)N1[C@@H]2c1ccc(O)cc1`, the composite z-score in assay [1] was 1.12; in assay [2] it was 0.613; in assay [3], 0.585; in assay [4], 0.675; in assay [5], -0.147; in assay [6], 0.173. Further, the composite z-score in the assay with Lefty1 was 0.0567; in assay [8], 0.875; in assay [10] it was 0.135; in assay [15] it was 0.284; in [16] it was -0.41; with Torsin-1A (Homo sapiens) [17], -0.396. In addition, the results for the composite z-score (in the assay with Torsin-1A (Homo sapiens) [18]; in assay [19]) were -0.35 and 1.07, respectively. In addition, the z-score was -0.189 in [7]; -0.378 (inactive) in [9]; -2.65 (inactive) in assay [11]; 0.0365 (inactive) in assay [12]; 0.631 (inactive) in assay [13]; -0.484 (inactive) in [14].

In the case of `CC1=C([C@H](O)CCc2ccccc2)[C@H](CO)[C@@H]2C(=O)N(C)C(=O)[C@@H]2C1`, the composite z-score in assay [1] is 0.32; in assay [2], -0.183; in assay [3] it was 0.332; in [4], 0.431; in assay [5] it was 0.172; in assay [6] it was 0.227. In addition, the composite z-score was 0.475 with Lefty1; 0.133 in assay [8]; -0.124 in assay [10]; 0.591 in assay [15]; -0.218 in assay [16]; 0.285 in the assay with Torsin-1A (Homo sapiens) [17]. The figures for the composite z-score (in the assay with Torsin-1A (Homo sapiens) [18]; in assay [19]) were 0.0992 and 0.656, respectively. Also, the z-score in [7] was 1.48; in assay [9] it was -1.01 (inactive); in assay [11], -0.0547 (inactive); in assay [12], -0.518 (inactive); in assay [13], -0.321 (inactive); in assay [14], -0.33 (inactive).

Take `N#Cc1ccc(C(O)C2C=CC3C(=O)N(c4ccccc4)C(=O)C3N2Nc2ccccc2)cc1` (stereo not given): the composite z-score in [1] was 0.269; in assay [2] it was 0.455; in assay [3], 0.575; in assay [4], 0.528; in [5], 0.351; in assay [6], -0.265. Further, the composite z-score was -0.454 with Lefty1; 0.502 in assay [8]; 0.429 in assay [10]; 0.592 in [15]; 0.144 in [16]; -0.0489 with Torsin-1A (Homo sapiens) [17]. Also, the composite z-score was 0.227 with Torsin-1A (Homo sapiens) [18] and -0.669 in [19]. Besides, the z-score is -0.171 in [7]; -1.26 (inactive) in [9]; -3.06 (inactive) in assay [11]; -0.955 (inactive) in assay [12]; -0.133 (inactive) in [13]; 0.0648 (inactive) in [14].

In the case of `C=CCOC(=O)[C@H]1[C@@H]2C(=O)O[C@@H](c3ccccc3)[C@@H](c3ccccc3)N2[C@@H](c2ccc(OCCOC(=O)[C@@H]3C[C@@H]4C(=O)N[C@@H](CCCCNC(C)=O)C(=O)N4[C@@H]3c3ccc(O)cc3)cc2)[C@]12C(=O)Nc1ccc(I)cc12`, the composite z-score was 1.66 in assay [1]; 1.21 in [2]; 0.736 in assay [3]; 0.468 in [4]; 1.32 in assay [5]; 1.49 in assay [6]. For the same compound, the composite z-score with Lefty1 is 0.752; in assay [8], 0.0621; in assay [10], 0.804; in assay [15] it was -0.139; in assay [16] it was 0.225; with Torsin-1A (Homo sapiens) [17] it was 1.25. For the same compound, the composite z-score with Torsin-1A (Homo sapiens) [18] came to 1.15; in assay [19], 2.21. Further, the z-score in [7] is -1.38; in [9] it was -0.875 (inactive); in assay [11], -0.257 (inactive); in assay [12], 0.272 (inactive); in assay [13], 0.143 (inactive); in assay [14], 0.236 (inactive).

As for `C=CCC(OC(C)=O)[C@@H]1[C@@H](N(Cc2cccc3ccccc23)C(=O)Cc2ccc(OC)cc2)c2cc(OCCCO)ccc2N1C(=O)c1ccc2ccccc2n1` (stereo not given in full), the composite z-score is -0.115 in assay [1]; -0.0569 in assay [2]; 0.833 in assay [3]; 0.733 in assay [4]; 0.822 in assay [5]; 0.0677 in assay [6]. Also, the composite z-score was -0.0766 with Lefty1; 0.174 in [8]; 0.216 in [10]; 1.05 in assay [15]; 0.0569 in [16]; -0.512 with Torsin-1A (Homo sapiens) [17]. Also, the composite z-score turned out to be 0.0537 with Torsin-1A (Homo sapiens) [18] and 0.524 in [19]. Further, the z-score in [7] is 0.343; in assay [9], 0.565 (inactive); in assay [11] it was -2.08 (inactive); in assay [12], -0.253 (inactive); in [13], -0.374 (inactive); in [14], 1.3 (inactive).
